What all share (details): mRNA level, 48 h; actives raise or lower the signal
Read-out in assay [1]: Glutathione S-Transferase (GSTA2), GSTA2 (gene 2939)
Kind of assay: LTEA_HepaRG_GSTA2: Life Technologies and Expression Analysis (LTEA) Assay for Glutathione S-Transferase (GSTA2) using HepaRG (AID 2283497). Put shortly: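 Differentiated human HepaRG cells were exposed in duplicate for 48 h in serum-free induction medium, 8 points from 100 uM top in half-log steps, 0.5% DMSO. GSTA2 mRNA was measured by TaqMan qRT-PCR, normalized to ACTB, GAPDH and POLR2A; bidirectional fit versus DMSO.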

Read-out in assay [2]: Glutamate-cysteine ligase catalytic (GCLC), GCLC (gene 2729)
Kind of assay: LTEA_HepaRG_GCLC: Life Technologies and Expression Analysis (LTEA) Assay for Glutamate-cysteine ligase catalytic (GCLC) using HepaRG (AID 2283498). The essentials: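 Differentiated HepaRG cells exposed 48 h in serum-free induction medium, eight-point half-log series topping at 100 uM in 0.5% DMSO, duplicates. GCLC mRNA by qRT-PCR normalized to ACTB, GAPDH and POLR2A, fitted bidirectionally versus DMSO.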

Read-out in assay [3]: growth arrest and DNA damage 45 (GADD45G), GADD45G (gene 10912)
The experiment in a line: LTEA_HepaRG_GADD45G: Life Technologies and Expression Analysis (LTEA) Assay for growth arrest and DNA damage 45 (GADD45G) using HepaRG (AID 2283499). Put shortly:
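Differentiated human HepaRG cells, 48 h post-plating, exposed 48 h in serum-free induction medium to 8 half-log concentrations (top 100 uM, 0.5% DMSO) in duplicate. GADD45G mRNA measured by Fluidigm TaqMan qRT-PCR, normalized to ACTB, GAPDH, POLR2A; bidirectional fit versus DMSO.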

Read-out in assay [4]: Glutamate-cysteine ligase regulatory (GCLM), GCLM (gene 2730)
Kind of assay: LTEA_HepaRG_GCLM: Life Technologies and Expression Analysis (LTEA) Assay for Glutamate-cysteine ligase regulatory (GCLM) using HepaRG (AID 2283500). Put shortly: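 Differentiated HepaRG cells exposed 48 h in serum-free induction medium to eight half-log concentrations up to 100 uM (0.5% DMSO). GCLM mRNA by TaqMan qRT-PCR, normalized to ACTB, GAPDH and POLR2A; bidirectional fit versus DMSO.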

Read-out in assay [5]: Glutathione S-transferase M3 (GSTM3), GSTM3 (gene 2947)
The experiment in a line: LTEA_HepaRG_GSTM3: Life Technologies and Expression Analysis (LTEA) Assay for Glutathione S-transferase M3 (GSTM3) using HepaRG (AID 2283501). The essentials:
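Differentiated human HepaRG cells were exposed in duplicate for 48 h in serum-free induction medium, 8 points from 100 uM top in half-log steps, 0.5% DMSO. GSTM3 mRNA was measured by TaqMan qRT-PCR, normalized to ACTB, GAPDH and POLR2A; bidirectional fit versus DMSO.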

Read-out in assay [6]: Heat shock 70 kDa protein 1 (HSPA1A), gene 3303
The experiment in a line: LTEA_HepaRG_HSPA1A: Life Technologies and Expression Analysis (LTEA) Assay for Heat shock 70 kDa protein 1 (HSPA1A) using HepaRG (AID 2283502). The essentials: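 Human HepaRG cells in serum-free induction medium were exposed in duplicate for 48 h to 8 half-log concentrations, highest 100 uM, in 0.5% DMSO. HSPA1A mRNA read by TaqMan qRT-PCR, normalized to ACTB, GAPDH, POLR2A, fitted bidirectionally against DMSO.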

Read-out in assay [7]: Hypoxia-inducible factor 1-alpha (Homo sapiens) (UniProt Q16665)
The experiment in a line: LTEA_HepaRG_HIF1A: Life Technologies and Expression Analysis (LTEA) Assay for Hypoxia-inducible factor 1 (HIF1A) Trancription factor using HepaRG (AID 2283503). The essentials:
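Differentiated HepaRG cells in serum-free induction medium exposed 48 h, in duplicate, to 8-point half-log series from 100 uM in 0.5% DMSO. HIF1A mRNA measured by TaqMan qRT-PCR, normalized to ACTB/GAPDH/POLR2A, fitted bidirectionally versus DMSO.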

Read-out in assay [8]: 3-Hydroxy-3-Methylglutaryl-CoA Synthase 2 (HMGCS2), HMGCS2 (gene 3158)
Kind of assay: LTEA_HepaRG_HMGCS2: Life Technologies and Expression Analysis (LTEA) Assay for 3-Hydroxy-3-Methylglutaryl-CoA Synthase 2 (HMGCS2) using HepaRG (AID 2283504). Put shortly:
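Human HepaRG cells in serum-free induction medium were exposed in duplicate for 48 h to 8-point half-log series from 100 uM top in 0.5% DMSO. HMGCS2 mRNA measured by TaqMan qRT-PCR, normalised to ACTB, GAPDH, POLR2A; bidirectional fit versus DMSO.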

Read-out in the next assay: HGF (gene 3082)
The experiment in a line: LTEA_HepaRG_HGF: Life Technologies and Expression Analysis (LTEA) Assay for Hepatocyte Growth Facto (HGF) using HepaRG (AID 2283505). The essentials: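 Differentiated HepaRG cells in serum-free induction medium exposed 48 h in duplicate, 8 half-log concentrations from 100 uM in 0.5% DMSO. HGF mRNA by qRT-PCR, normalised to ACTB, GAPDH, POLR2A; bidirectional fitting.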

Read-out in assay [9]: Insulin Like Growth Factor 1 (IGF1), IGF1 (gene 3479)
Kind of assay: LTEA_HepaRG_IGF1: Life Technologies and Expression Analysis (LTEA) Assay for Insulin Like Growth Factor 1 (IGF1) using HepaRG (AID 2283506). The essentials:
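Differentiated HepaRG cells in serum-free induction medium, exposed 48 h in duplicate to 8 half-log concentrations up to 100 uM in 0.5% DMSO. IGF1 mRNA by Fluidigm qRT-PCR, normalised to ACTB, GAPDH and POLR2A.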

Read-out in assay [10]: Insulin-like growth factor-binding protein 1 (IGFBP1), IGFBP1 (gene 3484)
Kind of assay: LTEA_HepaRG_IGFBP1: Life Technologies and Expression Analysis (LTEA) Assay for Insulin-like growth factor-binding protein 1 (IGFBP1) using HepaRG (AID 2283508). Put shortly:
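HepaRG cells, plated 48 h then switched to serum-free induction medium, exposed in duplicate for 48 h to 8-point half-log series from 100 uM in 0.5% DMSO. mRNA measured by qRT-PCR, normalized to ACTB/GAPDH/POLR2A; bidirectional fit versus DMSO.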

Read-out in assay [11]: Interleukin 6 (IL6), IL6 (gene 3569)
The experiment in a line: LTEA_HepaRG_IL6: Life Technologies and Expression Analysis (LTEA) Assay for Interleukin 6 (IL6) using HepaRG (AID 2283509). Put shortly:
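HepaRG cells exposed in duplicate for 48 h to eight half-log concentrations, top 100 uM, in 0.5% DMSO serum-free induction medium. mRNA measured by qRT-PCR, normalized to ACTB, GAPDH and POLR2A. Bidirectional fit versus DMSO.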

Read-out in assay [12]: Interleukin 6 Receptor (IL6R), IL6R (gene 3570)
The experiment in a line: LTEA_HepaRG_IL6R: Life Technologies and Expression Analysis (LTEA) Assay for Interleukin 6 Receptor (IL6R) using HepaRG (AID 2283510). Put shortly: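 Differentiated HepaRG cells, plated 48 h, then exposed in duplicate for 48 h in serum-free induction medium to 8 half-log concentrations (top 100 uM, 0.5% DMSO). IL6R mRNA measured by TaqMan qRT-PCR, normalized to ACTB/GAPDH/POLR2A; bidirectional fit vs DMSO.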

Read-out in assay [13]: Potassium channel subfamily K member 1 (KCNK1), KCNK1 (gene 3775)
Kind of assay: LTEA_HepaRG_KCNK1: Life Technologies and Expression Analysis (LTEA) Assay for Potassium channel subfamily K member 1 (KCNK1) using HepaRG (AID 2283511). The essentials:
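Differentiated HepaRG cells, 48 h exposure in serum-free induction medium with 0.5% DMSO; 8 concentrations, half-log from 100 uM, duplicate. KCNK1 mRNA by qRT-PCR, normalized to ACTB, GAPDH, POLR2A; bidirectional fit vs DMSO.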

Read-out in assay [14]: Keratin 19 (KRT19), KRT19 (gene 3880)
The experiment in a line: LTEA_HepaRG_KRT19: Life Technologies and Expression Analysis (LTEA) Assay for Keratin 19 (KRT19) using HepaRG (AID 2283512). The essentials: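 Differentiated HepaRG cells in serum-free induction medium, exposed 48 h in duplicate to 8 half-log concentrations up to 100 uM in 0.5% DMSO. KRT19 mRNA by qRT-PCR, normalized to ACTB, GAPDH, POLR2A; bidirectional fit vs DMSO.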

Read-out in assay [15]: JUN Transcription Factor, JUN (gene 3725)
Kind of assay: LTEA_HepaRG_JUN: Life Technologies and Expression Analysis (LTEA) Assay for JUN Transcription Factor using HepaRG (AID 2283513). Put shortly:
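HepaRG cells, 48 h post-plating, exposed 48 h in serum-free induction medium to 8-point half-log series (top 100 uM, 0.5% DMSO), duplicate; mRNA by qRT-PCR (TaqMan, Fluidigm), normalized to ACTB/GAPDH/POLR2A; bidirectional fit vs DMSO.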

Read-out in assay [16]: Lipase C (LIPC), LIPC (gene 3990)
The experiment in a line: LTEA_HepaRG_LIPC: Life Technologies and Expression Analysis (LTEA) Assay for Lipase C (LIPC) using HepaRG (AID 2283514). Put shortly: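 HepaRG cells, 48 h after plating, treated in duplicate for 48 h in serum-free induction medium over 8 half-log concentrations from 100 uM, 0.5% DMSO. LIPC mRNA by TaqMan qRT-PCR normalized to ACTB/GAPDH/POLR2A; bidirectional fit versus DMSO.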

Read-out in assay [17]: Lipoprotein lipase (LPL), LPL (gene 4023)
The experiment in a line: LTEA_HepaRG_LPL: Life Technologies and Expression Analysis (LTEA) Assay for Lipoprotein lipase (LPL) using HepaRG (AID 2283515). Put shortly:
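Differentiated HepaRG cells, plated 48 h, then exposed 48 h in serum-free induction medium to 8 concentrations (top 100 uM, half-log steps) in 0.5% DMSO, duplicate. LPL mRNA measured by qRT-PCR, normalized to ACTB, GAPDH and POLR2A.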

Read-out in assay [18]: MicroRNA 122 (MIR122), gene 406906
The experiment in a line: LTEA_HepaRG_MIR122: Life Technologies and Expression Analysis (LTEA) Assay for MicroRNA 122 (MIR122) using HepaRG (AID 2283516). Also: the transcript read is the microRNA miR-122. Put shortly:
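Differentiated human HepaRG cells in serum-free induction medium exposed 48 h to 8 half-log concentrations from 100 uM in 0.5% DMSO, duplicate. MIR122 quantified by Fluidigm TaqMan qRT-PCR, normalised to ACTB, GAPDH, POLR2A; fold change fitted bidirectionally versus DMSO.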

Read-out in assay [19]: Intercellular Adhesion Molecule 1 (ICAM1), ICAM1 (gene 3383)
The experiment in a line: LTEA_HepaRG_ICAM1: Life Technologies and Expression Analysis (LTEA) Assay for Intercellular Adhesion Molecule 1 (ICAM1) using HepaRG (AID 2283507). Put shortly:
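Differentiated human HepaRG cells in serum-free induction medium exposed 48 h in duplicate to 8 half-log concentrations (top 100 uM, 0.5% DMSO). ICAM1 mRNA quantified by TaqMan qRT-PCR, normalized to ACTB, GAPDH and POLR2A; bidirectional fitting versus DMSO.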

The source made the active and inactive calls. The calls were made as follows: active = hit-call score of the fitted dose curve at least 0.9, where 1 is the maximum; inactive = score below 0.9.

Sequence of Hypoxia-inducible factor 1-alpha (Homo sapiens) (Q16665 whole entry, looked up): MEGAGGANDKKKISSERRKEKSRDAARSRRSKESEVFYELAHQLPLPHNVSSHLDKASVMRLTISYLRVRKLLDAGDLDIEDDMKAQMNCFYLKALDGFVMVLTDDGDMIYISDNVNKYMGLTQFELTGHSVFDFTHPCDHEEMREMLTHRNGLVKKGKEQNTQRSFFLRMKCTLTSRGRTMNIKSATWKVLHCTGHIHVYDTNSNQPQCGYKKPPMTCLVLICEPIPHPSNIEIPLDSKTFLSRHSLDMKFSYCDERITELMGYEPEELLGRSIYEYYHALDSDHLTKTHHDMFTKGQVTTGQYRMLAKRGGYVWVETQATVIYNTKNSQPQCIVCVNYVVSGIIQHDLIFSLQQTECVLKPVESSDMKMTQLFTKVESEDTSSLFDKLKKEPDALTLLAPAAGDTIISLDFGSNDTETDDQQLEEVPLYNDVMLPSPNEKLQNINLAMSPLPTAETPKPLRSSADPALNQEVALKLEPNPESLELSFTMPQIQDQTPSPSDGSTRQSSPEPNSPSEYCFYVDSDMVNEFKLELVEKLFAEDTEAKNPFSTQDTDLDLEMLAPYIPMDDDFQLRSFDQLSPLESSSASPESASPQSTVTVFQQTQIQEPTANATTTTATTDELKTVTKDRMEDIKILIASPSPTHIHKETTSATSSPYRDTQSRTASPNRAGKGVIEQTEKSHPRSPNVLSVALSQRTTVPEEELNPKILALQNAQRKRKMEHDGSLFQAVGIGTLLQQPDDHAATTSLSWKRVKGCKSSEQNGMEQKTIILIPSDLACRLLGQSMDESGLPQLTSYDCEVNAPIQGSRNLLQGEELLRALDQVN

On to `CCCCOC(=O)CCCCCCCCC(=O)OCCCC`, for which the molecule was classed as inactive in [1], in assay [2], in [3], in [4], in assay [5] and in [6]. In addition, the outcome (in [7]; in assay [8]; in the assay with HGF (gene 3082); in assay [9]; in [10]; in [11]) was inactive. Moreover, the result in assay [12], in assay [13], in [14], in assay [15], in assay [16] and in [17] was inactive. Also, the result in assay [18] was inactive.
Regarding `CCCCCCCCCCCC(=O)OC`, the outcome in assay [1], in assay [2], in [4], in assay [5], in assay [6] and in assay [7] was inactive. For the same molecule, the molecule was called inactive (in assay [8]; with HGF (gene 3082); in assay [9]; in assay [19]; in [10]; in assay [11]). Besides, the molecule was called inactive in assay [12], in [13], in assay [14], in assay [15], in assay [16] and in assay [17].
For the molecule `Cc1nc(C)nc(N2C[C@@H](C)N(c3ccnc([C@@H](C)O)n3)[C@@H](C)C2)n1`, the AC50 in assay [1] is 25 µM (active); in the assay with HGF (gene 3082) it was 15.3 µM (active). Moreover, the molecule was classed as inactive in [2], in assay [3], in assay [4], in assay [5], in [6] and in [7]. Also, the outcome in assay [8], in assay [9], in [10], in assay [11], in assay [12] and in [13] was inactive. Moreover, the molecule was called inactive in [14], in assay [15], in assay [17] and in assay [18].
`CC1=C(/C=C/C(C)=C/C=C/C(C)=C/CO)C(C)(C)CCC1`: the AC50 in assay [1] was 52.2 µM (active); in assay [6], 68.4 µM (active); in assay [9], 52.2 µM (active). In addition, the call in assay [2], in [3], in assay [4], in assay [5], in assay [7] and in [8] was inactive. The molecule was called inactive (in the assay with HGF (gene 3082); in [10]; in [11]; in assay [12]; in assay [13]; in [14]). The outcome in assay [15], in assay [16], in assay [17] and in assay [18] was inactive.
